# Data as given in PubChem BioAssay (NCATS).
# Records with an inconclusive call do not appear. Calls of active or inactive are those of the source. Calls come from the whole dose curve; as a rule, active = well fitted inhibition curve with a large enough effect; inconclusive = small, poorly fitted or top-dose-only effect; inactive = flat fitted curve, though single readings scatter.
# Test system: HEK293
# Assay: Cytotoxic Profiling of Annotated Libraries Using Quantitative High-Throughput Screening (AID 1296008); note: nearly all actives have a fitted effect of over 60% in size
# Details: Five cell lines viability, CellTiter-Glo ATP luminescence, 48-72 h; max response: stronger effect = lower value
# Outline: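 Cytotoxicity was measured as CellTiter-Glo ATP luminescence, read after 10 min at room temperature. Compound treatment of the cells lasted 48 or 72 hr at 37 degrees Celsius in a qHTS format.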
# % is set by controls: 0 for no effect and ±100 for the full control effect; potency is the fitted concentration of half-maximal effect.
Compound,max response,Potency
COc1cc2c3c(cc4ccccc4c3c1O)NC2=O,-10.3% (inactive),
CC(C)=CCC[C@](C)(O[C@@H]1O[C@H](CO[C@@H]2O[C@H](CO)[C@@H](O)[C@H](O)[C@H]2O)[C@@H](O)[C@H](O)[C@H]1O)C1CC[C@]2(C)[C@@H]1[C@H](O)CC1[C@@]3(C)CC[C@H](O[C@@H]4O[C@H](CO)[C@@H](O)[C@H](O)[C@H]4O[C@@H]4O[C@H](CO)[C@@H](O)[C@H](O)[C@H]4O)C(C)(C)[C@@H]3CC[C@]12C (stereo partly drawn),0.0713% (inactive),
CC1(C)CC[C@]2(C(=O)O[C@@H]3O[C@H](CO)[C@@H](O)[C@H](O)[C@H]3O)CC[C@]3(C)C(=CCC4[C@@]5(C)CC[C@H](O[C@@H]6O[C@H](C(=O)O)[C@@H](O)[C@H](O)[C@H]6O)[C@@](C)(CO)C5CC[C@]43C)C2C1 (stereo partly drawn),-6.82% (inactive),
COC(=O)C1=CO[C@@H](O[C@@H]2O[C@H](CO)[C@@H](O)[C@H](O)[C@H]2O)[C@H]2[C@@H]1CC(OC)O[C@@H]2C (stereo partly drawn),4.51% (inactive),
CC(=O)O[C@@H]1[C@H](O[C@@H]2O[C@@H](CO)[C@H](O)[C@H]2O)[C@@H](O[C@@H]2O[C@@H](C)[C@H](O[C@@H]3OC[C@@H](O)[C@H](O)[C@H]3O)[C@@H](O)[C@H]2O)[C@H](OC(=O)[C@]23CCC(C)(C)C[C@H]2C2=CCC4[C@@]5(C)CC[C@H](O[C@@H]6O[C@H](C(=O)O)[C@@H](O)[C@H](O)[C@H]6O[C@@H]6O[C@H](CO)[C@H](O)[C@H](O)[C@H]6O)[C@@](C)(C=O)C5CC[C@@]4(C)[C@]2(C)CC3)O[C@@H]1C (stereo partly drawn),-1.69% (inactive),
Nc1ncnc2c1ncn2CCNCCCCCO,4.45% (inactive),
COC(=O)[C@@]1(c2ccc(C)cc2)C[C@H]1CN1CCC(O)(c2ccccc2)CC1,-9.08% (inactive),
CC(C)c1nnc(-c2ccc(-c3ccccc3)nc2)n1-c1cccc2nonc12,3.01% (inactive),
C=C1C(OC(C)=O)CCC2(C)CC3(OC)OC(=O)C(C)=C3CC12 (stereo not drawn),-22.9% (inactive),
CN(C)C/C=C/C(=O)Nc1cccc(C(=O)Nc2ccc(Nc3nccc(-c4cccnc4)n3)cc2)c1,,5.8 µM (active)
COc1c2c(c(C)c3c1C(=O)OC3)OC1(C)CC(O)C34OC(OC)(OC3(C)C)C(O)CC4(C)C1C2 (stereo not drawn),-9.65% (inactive),
O=C(O)c1ccccc1NCCc1ccccc1,1.97% (inactive),
Cc1cn(C2C=CC(CO)O2)c(=O)[nH]c1=O (stereo not drawn),-22.8% (inactive),
